Screening results as filed in PubChem.
In the library only some 8.7% were active in any assay of this set; here they are far more common.
HP1b chromo inh: inhibitors of HP1-beta chromodomain binding to methylated histone tails; AID 540317; Potency, µM (doses to about 114 µM), for the others: at the top dose activity change, negative = inhibition, usual class: inhibitors; actives 0.56% (n = 390,000); P83916; AlphaScreen HP1-beta / biotin-H3K9me3 peptide binding; also: nearly all actives have a fitted effect of over 70% in size
Target sequence (P83916 whole entry, looked up): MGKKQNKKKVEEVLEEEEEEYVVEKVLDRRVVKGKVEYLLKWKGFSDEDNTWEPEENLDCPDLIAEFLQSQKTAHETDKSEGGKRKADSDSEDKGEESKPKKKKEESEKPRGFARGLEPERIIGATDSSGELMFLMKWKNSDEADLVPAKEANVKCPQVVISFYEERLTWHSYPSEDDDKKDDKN
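HP1-beta protein (50 nM final) preincubated 30 min at room temperature with biotinylated H3(1-18)K9me3 peptide (50 nM) in PBS pH 7.4, 0.01% Tween-20, then compound added for 30 min. AlphaScreen streptavidin donor/nickel chelate acceptor beads (10 ug/mL final), 30 min dark, luminescence read.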
BAZ2B block: inhibitors of human BAZ2B bromodomain | AlphaScreen BAZ2B-H3K14Ac peptide displacement | Potency, µM (highest dose often 114 µM), for inactives: at the top dose activity change, negative = inhibition, most hits filed as inhibitors | actives 4.4% (n = 360,000); also: % is scaled to controls: 0 for no effect and ±100 for the full control effect; nearly all actives have a fitted effect of over 60% in size
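Multi-concentration screen (max 110 uM) measuring displacement of acetylated histone H3 peptide from BAZ2B by AlphaScreen, using 50 nM protein, 50 nM peptide and 10 ug/mL streptavidin donor plus Ni-chelate acceptor beads.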
ALOX12 inh: blocks human arachidonate 12S-lipoxygenase; AID 1671190; purified 12hLO, xylenol orange hydroperoxide absorbance; actives 1.1% (n = 580,000); P18054; Potency, µM (series often up to 108 µM), for inactives: at the highest dose activity change, negative = inhibition, most hits filed as inhibitors; also: % is scaled to controls: 0 for no effect and ±100 for the full control effect
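Purified human 12hLO (150 nM final) in 25 mM Hepes, 0.01% Triton X-100, pH 7.0 was preincubated 15 min at room temperature with compound. Then 40 uM arachidonic acid was added, 30 min. Hydroperoxide was read by Fe-XO absorbance ratio 573/405 nm.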
G9a inh: G9a (human) methyltransferase inhibition; Q96KQ7; G9a H3K9 monomethylation, AlphaScreen, 2 h; Potency, µM (titrated, usually from 102 µM), for the others: at the highest dose activity, negative = inhibition, most hits filed as inhibitors; actives 8.8% (n = 350,000); AID 504332; also: % is scaled to controls: 0 for no effect and ±100 for the full control effect; nearly all actives have a fitted effect of over 75% in size
Target sequence (Q96KQ7 913-1193 limits assumed): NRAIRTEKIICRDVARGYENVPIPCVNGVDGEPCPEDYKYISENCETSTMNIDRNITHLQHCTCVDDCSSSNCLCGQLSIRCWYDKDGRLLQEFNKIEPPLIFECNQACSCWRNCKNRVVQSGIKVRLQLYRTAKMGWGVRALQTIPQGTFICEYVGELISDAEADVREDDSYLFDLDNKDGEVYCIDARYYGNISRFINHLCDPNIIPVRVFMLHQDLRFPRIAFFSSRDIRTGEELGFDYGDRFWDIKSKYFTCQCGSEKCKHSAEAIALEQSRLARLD
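Step 1: enzyme (final 20 nM) with compound, 15 min RT. Step 2: substrate peptide 500 nM and SAM 20 uM, 2 h RT. Step 3: anti-H3K9me1 antibody and AlphaScreen beads, 10 min, then plate read.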
Sfp PPTase inh: inhibitors of Bacillus subtilis Sfp phosphopantetheinyl transferase. Biochemical Sfp PPTase activity, qHTS. Potency, µM, for inactives: largest response in the series, negative = inhibition, hits mostly inhibitors. actives 3.5% (n = 310,000). AID 1490;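 also: the enzyme is Sfp with the accession as filed and its product quenches rhodamine fluorescence; 0% = enzyme reaction without inhibitor and -100% = no enzyme wells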
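Buffer: 50 mM Hepes-Na pH 7.6, 10 mM MgCl2, 0.01% Nonidet P-40, 0.01% BSA. Enzyme 15 nM, pre-exposed to compound 15 min; substrates then added and fluorescence change tracked over 30 min.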
JMJD2A Tudor: inhibitors of human JMJD2A Tudor domain; O75164; AID 504339; actives 4.4% (n = 390,000); AlphaScreen JMJD2A-Tudor / H3K4me3 peptide binding; Potency, µM (doses to about 114 µM), without a hit: top-dose activity change, negative = inhibition, hits mostly inhibitors; also: % is scaled to controls: 0 for no effect and ±100 for the full control effect; nearly all actives have a fitted effect of over 50% in size
* = called active by the depositor; ? = inconclusive; · = no result shown; ! = repeats disagree; [ ] = remark or other dose. Calls follow the shape of the dose curve; as a rule, active = well fitted curve in the direction sought with a large enough effect; inconclusive = small, poorly fitted or top-dose-only effect, or another doubt; inactive = no such curve, though single readings can be large; an effect the other way counts as inactive or inconclusive. Potency is read from the fitted curve at half-maximal effect.

SMILES	HP1b chromo inh	BAZ2B block	ALOX12 inh	G9a inh	Sfp PPTase inh	JMJD2A Tudor
O=C(NCc1cccs1)c1ccc(CSc2nc3cccnc3n2Cc2ccccc2F)cc1	?	8.9µM*	?	2.5µM*	·	5.6µM*
N#Cc1c(NC(=S)NC(=O)Cc2cccs2)sc2c1CCCCC2	-40%	50µM*	?	-9%[59 µM]	-2%	?
CCOC(=O)c1cnc(SC2CC(=O)N(c3ccccc3)C2=O)nc1N (stereo unspecified)	46%	5%	-9%	?	6%	3%
O=C(CCCN1C(=O)/C(=C/c2ccccc2)SC1=S)Nc1ccc(C(=O)O)c(O)c1	-12%[57 µM]	?	?	?	13%	?
O=C(OCC(=O)N1CCCc2ccccc21)c1ccc(S(=O)(=O)C(F)F)cc1	10%	8%	-7%	50µM*	·	-21%
CC(=O)N(C)c1ccc(C=C2C=Cc3ccccc32)cc1	?	·	?	·	·	79µM*
Cc1cc(C(=O)COC(=O)c2ccc(NC(=O)CC#N)cc2)c(C)n1C1CC1	11%	-28%	12%	?	·	-19%
O=C1[C@@H]2[C@@H](CN3CN(c4ccccc4)N=C(c4ccccc4)[C@@]23c2ccccc2)C(=O)N1c1ccccc1	?	·	-13%	·	·	89µM*
Cc1nnc(SC2CC(=O)N(c3ccccc3)C2=O)s1 (stereo unspecified)	-7%	2%	99%	8.9µM*	35µM*	12%
CC(C)OC(=O)c1ccccc1C(=O)c1ccc(N)c([N+](=O)[O-])c1	0%	-26%	-15%	13µM*	7%	-30%
O=C(Nc1ccc(C(F)(F)F)cc1)c1ccccc1Br	-6%	0%	-9%	2%	10%	35µM*
Cc1cc(N2CCN(C)CC2)nc2ccc(NC(=S)N3CCN(c4ccc(F)cc4)CC3)cc12	14%	-31%	34%	-20%[59 µM]	25%	-24%[11.4 µM]
COc1cccc2cc(-c3n[nH]c(=S)n3C)oc12	-12%	-28%	?	7.1µM*	4%	7.9µM*
CCN1/C(=N\N)c2cccc3cccc1c23	?	7.9µM*	41%	-169%[59 µM]	35µM*	7.9µM*
Cn1cncc1C#Cc1ccc2cc(CCO)oc(=O)c2c1	41%	56µM*	12%	1%[0.501 µM]	·	-28%
COC(=O)C1=CN(c2ccc(C(C)(C)C)cc2)C(N)=C(C#N)C1c1ccccc1F (stereo unspecified)	·	·	1%	·	·	·
COC(=O)CNC(=O)C(Cc1c[nH]c2ccccc12)NC(=O)OC(C)(C)C (stereo unspecified)	21%	0%	0%	-1%[59 µM]	7%	15%
COc1cc(CNc2ccc3[nH]c(=O)[nH]c3c2)cc(Br)c1OCC(=O)NC(C)(C)C	-36%	40µM*	-6%	-12%[12.7 µM]	-10%	56µM*
N#C/C(=C/c1ccc(OC(F)F)cc1)C(=O)Nc1cccc(C(F)(F)F)c1	·	·	-6%	·	·	·
Cn1cccc1CNC(=S)Nc1cc(F)cc(F)c1	26%	?	7%	-48%	-10%	-7%
O=C(O)CCN1C(=O)/C(=C\c2cccc(OCc3ccccc3)c2)SC1=S	-15%	-38%	-27%	?	11%	-34%
O=C(NCC1CCCO1)c1nc2c(nnn2Cc2ccc(F)cc2)c(=O)[nH]1 (stereo unspecified)	27%	-17%	?	50µM*	-15%	?
Cc1nnc(N/N=C/c2ccc(O)c([N+](=O)[O-])c2)[nH]c1=O	5%	-5%	-21%	13%[59 µM]	?	3.2µM*
N#CC1=C2N=C(N)c3ccccc3N2C2=C(C(=O)CCC2)C1c1ccc(F)cc1 (stereo unspecified)	3%	-35%	13%	-35%	9%	?
CNC(=S)Nc1cccc([N+](=O)[O-])c1	14%	-19%	0%	?	13%	-1%
SMILES	HP1b chromo inh	BAZ2B block	ALOX12 inh	G9a inh	Sfp PPTase inh	JMJD2A Tudor
Cc1ccc(/C=N/Nc2ccnc3cc(Cl)ccc23)c(C)c1	-1%	?	?	?	45µM*	22µM*
COc1ccc2c(C)c(CC(=O)NC3CCCC3)c(=O)oc2c1OC	·	·	2%	·	·	·
CCCCCC[n+]1c(-c2ccccc2)csc1Nc1ccccc1	17%	18µM*	-26%	16µM*	0%	-11%
O=c1c(C(c2ccc(F)cc2)c2c(O)nc3n(c2=O)CCCS3)c(O)nc2n1CCCS2	44%	-11%	?	50µM*	3%	-17%
Cc1ccc2nc(N3C(=O)C(O)=C(C(=O)c4ccco4)C3c3ccc(C)o3)sc2c1 (stereo unspecified)	-8%[57 µM]	50µM*	?	40µM*	?	10µM*
CCCS(=O)(=O)N1CCCC1c1noc(COc2ccc(C)cc2)n1 (stereo unspecified)	·	·	42%	·	·	·
CN1CCN(c2ccc(NC(=O)c3cccc(Cl)c3)nc2)CC1	·	·	1%	·	·	·
CCCCNC(=S)Nc1ccc(OC)nc1	-6%	-15%	0%	56µM*	8%	-9%
CCOc1ccccc1NC(=O)C(=O)c1c[nH]c2ccccc12	·	·	-26%	·	·	·
COc1cccc(C2=Nn3c(nnc3-c3ccccc3OC)SC2)c1	·	·	·	·	?	79µM*
CN1C(=O)C(O)(CC(=O)/C=C/c2ccco2)c2cc(Br)ccc21 (stereo unspecified)	8%	-28%	-24%	35µM*	45µM*	-35%
COc1cc(C)ccc1NC(=O)Cc1csc(NC(=O)Nc2ccccc2OC)n1	7%	?	-8%	13µM*	·	-31%
CCN(Cc1ccc(Cl)s1)C(=O)c1[nH]c2c(c1C)C(=O)CC(C)(C)C2	·	·	-13%	·	·	·
COCCn1c(-c2ccc(Cl)cc2)cnc1SCC(=O)NCc1cccs1	?	?	-21%	45µM*	3%	?
Cc1ccc(S(=O)(=O)N2CCN(C(=O)Cc3ccc(S(=O)(=O)N4CCOCC4)s3)CC2)cc1	36%	-18%	420%	79µM*	11%	-8%
O=S(=O)(c1ccccc1)c1nc(NC2CC2)sc1Cl	54%	-17%	0%	-21%	-16%	4%
COc1ccc(CC(=O)OCC(=O)Nc2ncc(Cl)c(C)c2Cl)cc1	18%	?	11µM*	?	·	-20%
O=C(/C=C/c1cc(Cl)cc(Cl)c1)NC1CCC(O)CC1 (stereo unspecified)	·	·	-16%	·	·	·
Clc1ccc(NCc2nc3ccccc3n2CCOc2ccccc2)cc1	54%	-1%	1%	8%[59 µM]	·	-5%
CC(=O)NC(=S)Nc1ccccc1N1CCCCC1	26%[57 µM]	-27%	-4%	50µM*	-18%	-8%
Cc1cc2c(cc1NS(=O)(=O)c1ccc(Br)cc1)n(C)c(=O)c(=O)n2C	0%	-7%	0%	12%[59 µM]	·	-4%
N#CCCn1cc(C(=O)N2CCCCC2)c(-c2ccc(Cl)cc2)n1	·	·	-5%	·	·	·
COc1ccccc1Nc1ncncc1-c1nc(-c2ccccc2)no1	·	·	57%	·	·	·
CCC(Sc1ccc2nnc(-c3cccnc3)n2n1)C(=O)O (stereo unspecified)	23%	-6%	-22%	50µM*	11%	-45%
O=C(NCc1nnc2ccc(-c3ccccc3)nn12)c1ccc(F)cc1	·	·	29%	·	·	·
